Compounds with a hit are over-represented: about 19% of the library has one in this group of screens.
DT40 TDP1 CPT = DT40-hTDP1 cell growth loss with CPT; 420,000 compounds, 12% hits; Potency, µM (series often up to 46.2 µM), for the others: at the highest dose activity change, negative = growth inhibition, actives largely listed as inhibitors; chicken DT40 Tdp1-/-;hTDP1 cells + 20 nM CPT, ATP luminescence, 48 h; also: potency is read from the fitted curve at half-maximal effect; nearly all actives have a fitted effect of over 55% in size
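Chicken DT40 Tdp1-/- cells stably complemented with human TDP1 were seeded at 400 cells/well in medium containing 20 nM camptothecin, exposed to pin-transferred compounds, and grown at 37 °C for at least 48 hr. Viability was read as ATP luminescence.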
HT1080-NT tox = kills 2HG-producing HT-1080-NT fibrosarcoma cells; HT-1080-NT fibrosarcoma viability, CellTiter-Glo ATP luminescence, 48 h; Potency, µM (series often up to 46.1 µM), without a hit: at the highest dose activity, negative = less viability, hits mostly cytotoxic; 360,000 compounds, 1.6% hits; AID 686970;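 also: NT is the 2HG producing partner of a matched IDH1 knockdown line; potency is read from the fitted curve at half-maximal effect; 0% = DMSO-treated cells and -100% = media-only wells without cells; nearly all actives have a fitted effect of over 55% in size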
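Compounds were tested in concentration-response format on HT-1080-NT cells for 48 hours at 37 degrees C. Cell viability came from CellTiter-Glo luminescence; curves were classified by r2, response magnitude and activity.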
IL1B secr inh = inflammasome signaling inhibition, IL-1 beta readout; THP-1 LPS/ATP IL-1B secretion, AlphaLISA, 16 h; stronger effect = lower value; activity change, % at 57.5 µM; 360,000 compounds, 4.7% hits; AID 743279; in the data active = activity change below about -50%; inconclusive = mostly about -30% to -49%
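THP-1 cells pretreated 1 hr with compounds (up to 57.5 uM final), then stimulated with LPS (250 ng/mL final) plus ATP (1.25 mM final); secreted IL-1B measured by AlphaLISA after 16 hr, decreased signal indicating inhibition.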
TDP1 cell noCPT = qHTS for Inhibitors of human tyrosyl-DNA phosphodiesterase 1 (TDP1): qHTS in cells in absence of CPT; AID 686978, 2013; Potency, µM (top dose mostly 46.2 µM), for inactives: top-dose activity change, negative = growth inhibition, hits mostly inhibitors; 420,000 compounds, 15% hits; DT40 Tdp1-/- hTDP1 cells, no CPT, ATP luminescence, 48 h; also: potency is read from the fitted curve at half-maximal effect; nearly all actives have a fitted effect of over 55% in size
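A cellular qHTS used chicken DT40 cells lacking endogenous Tdp1 but carrying stably transfected human TDP1. Compounds were applied without camptothecin, and cell growth kinetics were judged by ATP-dependent luminescence after ≥48 hr.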
HT1080 IDH1KD tx = kills HT-1080 cells with IDH1 knockdown | Potency, µM (series often up to 46.1 µM), for the others: at the top dose activity, negative = toxicity, hits mostly cytotoxic | AID 686971 | HT-1080 IDH1 knockdown viability, ATP luminescence, 48 h | 360,000 compounds, 2% hits;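 also: potency is read from the fitted curve at half-maximal effect; 0% = DMSO wells and -100% = cell-free medium wells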
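Using the IDH1-knockdown HT-1080 line run in the same batch and compound series as the NT line, viability after 48 h at 37 °C was determined by CellTiter-Glo luminescence and expressed as % activity.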
Active calls of the source: *; ? = inconclusive; / = not tested or not shown; [ ] = dose if it differs, or a comment. Unless noted, calls follow the shape of the dose curve; as a rule, active = well fitted curve in the direction sought with a large enough effect; inconclusive = small, poorly fitted or top-dose-only effect, or another doubt; inactive = no such curve, though single readings can be large; an effect the other way counts as inactive or inconclusive. Unless noted, % is scaled to controls: 0 for no effect and ±100 for the full control effect.

SMILES	DT40 TDP1 CPT	HT1080-NT tox	IL1B secr inh	TDP1 cell noCPT	HT1080 IDH1KD tx
O=C1c2cccnc2C(=O)N1Cc1ccc(S(=O)(=O)NCc2ccco2)s1	6%	-2%	-9	16%	2%
Cc1ccc(C(=O)CSc2ncnc3sc4c(c23)CCCC4)cc1	?	-6%	-5	21µM*	15%
CC(=O)c1ccc(NC(=O)CSc2nc(C3CC3)nc3ccccc23)cc1	?	-18%	?	?	-16%
COc1ccc(-c2nc(CS(=O)(=O)CC(=O)NCCCN3CCOCC3)c(C)o2)cc1	-13%	-2%	14	18%	0%
COc1cc2c(-c3ccccc3C)nc3c(c(C)nn3-c3ccccc3)c2cc1OC	23µM*	/	/	?	/
N#Cc1ccc(C(=O)OCC(=O)Nc2ccc(N3CCOCC3)cc2)cc1	12%	19%	-5	2%	23%
Cn1c(=O)c2c(nc(CN3CCN(c4ccccc4)CC3)n2CCCc2ccccc2)n(C)c1=O	21µM*	2%	10	15µM*	-1%
Cc1ccc(NC(=O)CN2C(=O)CCn3nc(-c4cccn4C)cc32)cc1	-6%	/	/	6%	/
O=S(=O)(NCc1ccncc1)c1ccc(Br)s1	1.8µM*	-9%	-9	2.6µM*	-12%
O=C1c2ccccc2-c2n[nH]c(=O)c3ccc(N4CCCCC4)c1c23	9.2µM*	?	-94*	9.2µM*	?
Cc1cc(C)c2nc(N(Cc3cccnc3)C(=O)c3ccc(S(=O)(=O)N(C)C)cc3)sc2c1	?	/	/	18µM*	/
CCCN(C(=O)c1nn(-c2ccc(OC)cc2)c(=O)c2c1c1ccccc1n2C)c1ccc(CC)cc1	-17%	/	/	?	/
COc1ccc(-c2cc(C)no2)cc1S(=O)(=O)N1CCN(c2ccccc2F)CC1	?	1%	0	?	-12%
COc1ccccc1N1CCN(CC(O)COc2ccc3c(c2)CCC3)CC1 (centres undefined)	16µM*	-27%	-64*	?	?
CCN(CC)c1cc(C)c2cc(NC(=O)c3ccccc3OC)ccc2n1	?	?	/	16µM*	?
CC(C)C[C@H](NC(=O)c1nc[nH]c1C(=O)N[C@@H](CCCCN)C(=O)OC(C)(C)C)C(=O)OC(C)(C)C	?	11%	-8	?	13%
COC(=O)[C@@H](Cc1c[nH]c2ccccc12)NCc1ccc(B(O)O)cc1	-11%	-11%	1	-15%	-1%
COc1ccc(/C=C2\SC(=O)N(CCNC(=O)C3CCN(S(=O)(=O)c4cccs4)CC3)C2=O)cc1	?	3%	23	-27%	1%
Cc1ccccc1/C=N/n1c(-c2cc(-c3ccccc3)n[nH]2)n[nH]c1=S	?	-2%	1	16µM*	-3%
Cc1ccnc(NCn2nnc3ccccc32)c1	16µM*	1%	26	?	6%
CC(=O)Nc1ccc(NC(=O)C2(C)CC2(Cl)Cl)cc1 (centres undefined)	?	9%	-3	18µM*	7%
CCOP(=O)(OCC)c1nc(-c2cccc3ccccc23)oc1NCc1ccc(OC)cc1	?	?	-75*	?	?
Cc1ccccc1-c1c(C)oc2cc(O)ccc2c1=O	?	-19%	14	-24%	-2%[9.24 µM]
COc1ccc(NS(=O)(=O)c2ccc(N3CCCC3=O)cc2)cn1	4.6µM*	15µM*	34	6.5µM*	18µM*
CC(C)CNC(=O)COC(=O)c1ccc(Cl)c(S(=O)(=O)N2CCc3ccccc32)c1	-3%	6%	25	-5%	-9%
SMILES	DT40 TDP1 CPT	HT1080-NT tox	IL1B secr inh	TDP1 cell noCPT	HT1080 IDH1KD tx
NS(=O)(=O)c1ccc(CCNC(=O)C(c2ccccc2)c2ccccc2)cc1	-25%	5%	17	-22%	-2%
COc1cc(OC)c2ccc(=O)oc2c1C(CCN1CCCC1)c1ccc2c(c1)OCO2 (centres undefined)	?	-9%	-5	18µM*	-7%
Cc1ccc(C(=O)NNC(=O)Cn2ccc(C(F)(F)F)n2)o1	10%	3%	5	-2%	1%
COc1ccc(Cl)cc1-c1cc(C(=O)NCc2ccc(F)cc2)[nH]n1	6.5µM*	-28%	-17	8.2µM*	?
CCCCN(CCCC)CCCN1CC(=O)N2[C@@H](Cc3c([nH]c4ccccc34)C2(C)C)C1=O	?	5%	-74*	-15%	2%
Cc1ccc(C)c(NC(=O)Cn2c(=O)n(Cc3cccs3)c(=O)c3cccnc32)c1	18µM*	/	/	13µM*	/
COc1ccc(/C=C/c2cc(C(=O)O)c3ccccc3n2)cc1	10µM*	-18%	17	15µM*	?
CCCCCCn1c(N2CCCC2)nc2c1c(=O)n(C)c(=O)n2C	?	-8%	-3	18µM*	-11%
CCOC(=O)N1CCN(S(=O)(=O)c2ccc(C(=O)NNc3nc4c(C)cccc4s3)cc2)CC1	16µM*	?	86	16µM*	?
O=C(Nc1cccc([N+](=O)[O-])c1)c1cc2ccccc2cc1O	4.1µM*	3.7µM*	?	2.6µM*	3.7µM*
Cc1nn(Cc2ccc(Cl)cc2)c(C)c1NC(=O)c1noc2c1CCc1ccccc1-2	13µM*	-18%	0	13µM*	-22%
CCCCn1c(NC(=O)c2ccccc2Cl)c(C#N)c2nc3ccccc3nc21	23µM*	5.8µM*	-98*	26µM*	9.2µM*
CCC(=O)N1CCN(c2ccc(NC(=O)c3ccc([N+](=O)[O-])o3)cc2Cl)CC1	0.82µM*	12µM*	-107*	5.2µM*	7.3µM*
CCOC(=O)N1CCN(Cc2nc3cc(NC(=O)CC(C)C)ccc3n2C)CC1	-23%	4%	10	?	6%
Cc1ccc(OCc2cc(C(=O)N(C)Cc3nccn3C)no2)cc1C	-20%	-3%	0	-22%	-1%
CCNC(=O)c1ccccc1CCc1ccccc1	-3%	-3%	21	15%	12%
O=C(NCc1ccncc1)c1ccc(NS(=O)(=O)c2ccccc2)cc1	-14%	-3%	0	-7%	-2%
CCN(CC(=O)NC(=O)NC1CCCC1)Cc1ccccc1	4%	7%	1	1%	1%
O=[N+]([O-])c1ccc(Oc2ccc(/C=N/O)cc2)nc1	-17%	-7%	-17	-10%	-15%
Cc1cc(/C=N/n2cnnc2)c(C)n1-c1ccc(OCc2ccc(Cl)cc2)cc1	4.6µM*	-18%	-82*	3.3µM*	?
CCN(C(=O)Nc1cn(CC(C)C)c(=O)c2ccccc12)c1cc(C)ccc1C	9.2µM*	/	/	9.2µM*	/
O=C(NNc1ncccc1-n1cccc1)c1ccc(Cl)cc1	?	-5%	-20	7.3µM*	0%
CCn1cnc2c([N+](=O)[O-])c(NS(=O)(=O)c3ccc(C)cc3)ccc21	-21%	9%	14	?	0%
CCOC(=O)C1=CCN(S(=O)(=O)c2ccc(Br)cc2)C1c1cccc(C)c1 (centres undefined)	?	?	6	26µM*	?
CCCC12CN3CC(C)(CN(C1)C3c1ccc([N+](=O)[O-])o1)C2=O (centres undefined)	23%	9%	1	-2%	16%
COc1ccccc1OCC1CNC(=O)O1 (centres undefined)	8%	/	/	6%	/
